An excerpt weighted towards active compounds, which were near 11% of everything screened.
G9a inh = qHTS Assay for Inhibitors of Histone Lysine Methyltransferase G9a; Potency, µM (top dose mostly 102 µM), for the others: at the top dose activity, negative = inhibition, actives largely listed as inhibitors; AID 504332, 2011; actives 8.8% (n = 350,000); G9a H3K9 monomethylation, AlphaScreen, 2 h; further: on the % scale 0 is the no-effect control and ±100 the full control effect; nearly all actives have a fitted effect of over 75% in size
Target sequence (Q96KQ7 913-1193 limits assumed): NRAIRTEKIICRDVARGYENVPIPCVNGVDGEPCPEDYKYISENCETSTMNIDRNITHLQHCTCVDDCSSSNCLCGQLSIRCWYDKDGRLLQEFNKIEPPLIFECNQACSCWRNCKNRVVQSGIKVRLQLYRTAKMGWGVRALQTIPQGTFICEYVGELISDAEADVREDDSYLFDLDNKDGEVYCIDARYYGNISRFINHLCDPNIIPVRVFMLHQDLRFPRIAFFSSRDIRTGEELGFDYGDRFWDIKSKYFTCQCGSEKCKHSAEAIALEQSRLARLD
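Compounds were preincubated with 20 nM G9a for 15 min, after which biotinylated H3K9 peptide (500 nM) and SAM (20 uM) started a 2 h room-temperature reaction. Monomethylated product was quantified by antibody-based AlphaScreen chemiluminescence.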
L3MBTL1 inh = qHTS Assay for the Inhibitors of L3MBTL1 | Lethal(3)malignant brain tumor-like protein 1 (Homo sapiens), Q9Y468 | AlphaScreen L3MBTL1–H3K9me1 peptide binding | Potency, µM (titrated, usually from 57.1 µM), without a hit: top-dose activity, negative = inhibition, most hits filed as inhibitors | actives 0.66% (n = 230,000) | AID 485360, 2010; further: on the % scale 0 is the no-effect control and ±100 the full control effect; nearly all actives have a fitted effect of over 60% in size
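AlphaScreen proximity signal between nickel-chelate acceptor and streptavidin donor beads (final 10 ug/mL) reports binding of 50 nM L3MBTL1 to 75 nM biotin-H3 K9me1 peptide; complex incubated with compounds 30 min at room temperature; cefsulodin titration as control.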
JMJD2A Tudor inh = qHTS Assay for Inhibitors of JMJD2A-Tudor Domain | Lysine-specific demethylase 4A (Homo sapiens), O75164 | AlphaScreen JMJD2A-Tudor / H3K4me3 peptide binding | Potency, µM (top dose mostly 114 µM), for inactives: at the highest dose activity change, negative = inhibition, usual class: inhibitors | actives 4.4% (n = 390,000) | AID 504339, 2011; further: on the % scale 0 is the no-effect control and ±100 the full control effect; nearly all actives have a fitted effect of over 50% in size
HP1b chromo inh = HTS for Inhibitors of HP1-beta Chromodomain Interactions with Methylated Histone Tails. Chromobox protein homolog 1 (Homo sapiens), P83916. AlphaScreen HP1-beta / biotin-H3K9me3 peptide binding. Potency, µM (titrated, usually from 114 µM), without a hit: top-dose activity change, negative = inhibition, most hits filed as inhibitors. actives 0.56% (n = 390,000); further: nearly all actives have a fitted effect of over 70% in size
Target sequence (P83916 whole entry, looked up): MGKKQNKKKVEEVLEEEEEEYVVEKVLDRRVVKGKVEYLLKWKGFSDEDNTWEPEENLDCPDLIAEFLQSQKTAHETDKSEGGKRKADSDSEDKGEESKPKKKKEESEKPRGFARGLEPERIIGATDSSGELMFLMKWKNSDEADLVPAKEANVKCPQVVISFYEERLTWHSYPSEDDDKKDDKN
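Compound inhibition of the preformed complex between 50 nM HP1-beta and 50 nM biotinylated H3K9me3 peptide was read by AlphaScreen. Buffer was PBS pH 7.4 with 0.01% Tween-20. Incubations ran 30 min at room temperature, with 10 ug/mL donor/acceptor beads.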
BAZ2B block = qHTS Assay for Inhibitors of BAZ2B; actives 4.4% (n = 360,000); AlphaScreen BAZ2B-H3K14Ac peptide displacement; Potency, µM (top dose mostly 114 µM), inactives show top-dose activity change, negative = inhibition, usual class: inhibitors; further: on the % scale 0 is the no-effect control and ±100 the full control effect; nearly all actives have a fitted effect of over 60% in size
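Complex of BAZ2B and biotin-H3K14Ac (50 nM apiece) forms over 30 min at RT, then faces library compounds up to 110 uM for another 30 min; AlphaScreen beads added, 20 min dark incubation, luminescence read.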
* marks the source's active call; other numbers are inactive results; ? = inconclusive; / = not tested or not shown; [ ] = another dose, or the depositor's remark. The call rests on the fitted dose curve; in most records, active means well fitted inhibition curve with a large enough effect; inconclusive means small, poorly fitted or top-dose-only effect; inactive means no such curve, though single readings can be large or run the other way. Potency means the concentration at half of the fitted maximal effect.

SMILES	G9a inh	L3MBTL1 inh	JMJD2A Tudor inh	HP1b chromo inh	BAZ2B block
COC(=O)c1cc(NC(=O)c2ccc(C)cc2)c(=O)oc1C	?	/	?	45%	-2%
Cc1ccc(NC(=S)NNC(=O)c2cccc([N+](=O)[O-])c2)cc1Cl	13µM*	?	?	-15%	?
c1cc2c(cn1)cnc1cscc12	79µM*	-1%	10%	32%	-1%
CCOc1ccc(OCc2ccc(C(=O)N3CCOCC3)cc2)cc1	-38%[59 µM]	-5%	-2%	21%	-16%
O=C(/C=C/c1ccccc1)OCc1ccccc1	182%[59 µM]	/	/	/	/
CCOc1ccc2c(c1)[nH]c(=S)n2C	7.9µM*	4%	56µM*	-34%	-15%
CCc1nnc(NC(=O)c2sc3nc4c(cc3c2N)CCCCCC4)s1	45µM*	?	-25%	-4%	-12%
N#CC1=C(N)SC(N)=C(C#N)C1CCc1ccccc1	?	6%[11.4 µM]	-25%	41%	-25%
Cc1ccc(S(=O)(=O)CC(=O)N2CC(C)OC(C)C2)cc1 (stereo unspecified)	39%	/	?	48%	-11%
COc1ccccc1CN1CCC2(CC1)CCN(C(=O)c1csnn1)CC2	6%[12.7 µM]	/	/	/	/
CCc1ccc(NC(=O)C(=O)NCC(c2ccc3c(c2)OCO3)N2CCOCC2)cc1 (stereo unspecified)	26%[59 µM]	/	-14%	20%[57 µM]	4%
CCOc1ccc(/C=C2\SC(=S)N(Nc3ccccc3)C2=O)cc1OC	7.1µM*	-6%	?	-19%	?
CC(=O)c1cccc(NC(=O)CCNS(=O)(=O)c2cccc(C(C)=O)c2)c1	-14%[12.7 µM]	-4%	-10%	35%	10%
COCCNC(=S)Nc1cccc2cnccc12	50µM*	/	-6%	31%	-6%
COc1ccc(-c2oc(NC(=O)CCl)c(C#N)c2-c2ccc(OC)cc2)cc1	50µM*	/	?	-18%	50µM*
Cn1ncc(Br)c1C(=O)N1CCCCCC1	32µM*	/	-2%	13%	4%
O=S(=O)(NCC(c1ccco1)N1CCN(c2ccccc2F)CC1)c1ccccc1 (stereo unspecified)	1%[59 µM]	-6%	-34%	-5%	-31%
COc1cccc(CN(C)C(=O)c2ccc(N3CCCC3)c([N+](=O)[O-])c2)c1	50µM*	/	45µM*	-11%	?
Cn1c(CCNC(=O)c2ccccc2Cl)n[nH]c1=S	-18%[12.7 µM]	15%	45µM*	9%	4%
Cc1cc(C)cc(NC(=O)Cn2c(C(F)(F)F)nc3ccccc32)c1	6%[59 µM]	/	7%	27%	1%
CC[C@H](C)[C@@H](CN[C@H](C)CNC)NCCC(c1ccccc1)c1ccccc1	45µM*	-5%	-16%	29%	-35%
O=C(CCc1ccccc1)Nc1ncnc2c1C(c1ccccc1)c1c(ccc3ccccc13)O2 (stereo unspecified)	/	/	-35%	/	/
O=C(NCCc1ccccc1)c1ccc2c(c1)CCN2S(=O)(=O)c1ccccc1	-5%[59 µM]	/	-3%	42%	0%
O=[N+]([O-])c1cccc(N/N=C/c2ccc(N3CCOCC3)cc2)c1	40µM*	/	35µM*	40µM*	18µM*
O=C(CSc1nc(-c2ccccc2)ns1)N1CCOCC1	8.9µM*	/	-14%	-15%	-17%
SMILES	G9a inh	L3MBTL1 inh	JMJD2A Tudor inh	HP1b chromo inh	BAZ2B block
COc1ccc(OC)c(NC(=O)CSc2cn(CC(=O)N3CCCCCC3)c3ccccc23)c1	?	/	-25%	23%	-24%
C[C@H]1CC[C@H]2C(=O)N3[C@H](c4cccc(N5CCCC5=O)c4)[C@@H](C)CC[C@H]3C(=O)N2[C@@H]1c1cccc(N2CCCC2=O)c1	50µM*	-5%	/	/	-38%
Cn1cc(Cl)c(-c2n[nH]c(=S)n2-c2ccccc2)n1	8.9µM*	2%	6.3µM*	36%	-1%
CCCC(C)c1nnc(NC(=O)C2CC(=O)N(CCc3ccc(F)cc3)C2)s1 (stereo unspecified)	7.9µM*	/	?	?	-18%
CCOC(=O)c1noc2nc(C)n(Cc3ccc([N+](=O)[O-])cc3)c(=O)c12	-4%[59 µM]	/	20µM*	-3%[57 µM]	-14%
CN1CCN(CCc2ccc(Cl)c(Cl)c2)CC1	42%[59 µM]	/	/	/	/
COc1ccc(NC(=O)/C(C#N)=C/c2ccc(-c3ccc(Cl)c(C(=O)O)c3)o2)cc1	/	16%	?	0%	1%
Cc1nc(C)c(-c2csc(NCc3ccccc3)n2)s1	50µM*	?	?	?	50µM*
Cc1ccc(C)c(NC(=S)NC(NC(=O)Cc2ccccc2)C(Cl)(Cl)Cl)c1 (stereo unspecified)	-44%[12.7 µM]	/	-9%	-4%	-7%
CC(C)C1Nc2ccc(S(N)(=O)=O)cc2C2C=CCC21 (stereo unspecified)	1.4µM*	-22%	?	-8%	?
Cc1ccc(Cl)cc1N(C)C(=O)c1sc2nc3n(c(=O)c2c1C)CCCC3	13µM*	/	-27%	57%	?
C(=N\N1CCN(Cc2ccccc2)CC1)/c1cccs1	?	-25%	?	-19%	?
COc1ccc(/C=C2/CCC(CN3CCOCC3)C2=O)cc1 (stereo unspecified)	/	/	79µM*	?	/
Cc1[nH]c2ccc(C(=O)NCCCN3CCCCC3)cc2c1C	4%	/	-1%	57%	?
O=C(CCCN1C(=O)CCC1=O)Nc1ccc(Br)cc1F	17%	/	-19%	24%	5%
